The target of assay [1] is T1, GST-Nv-NF-kB (Ser allele) (Nematostella vectensis, UniProt A7UNT2 2-411).
T1 sequence: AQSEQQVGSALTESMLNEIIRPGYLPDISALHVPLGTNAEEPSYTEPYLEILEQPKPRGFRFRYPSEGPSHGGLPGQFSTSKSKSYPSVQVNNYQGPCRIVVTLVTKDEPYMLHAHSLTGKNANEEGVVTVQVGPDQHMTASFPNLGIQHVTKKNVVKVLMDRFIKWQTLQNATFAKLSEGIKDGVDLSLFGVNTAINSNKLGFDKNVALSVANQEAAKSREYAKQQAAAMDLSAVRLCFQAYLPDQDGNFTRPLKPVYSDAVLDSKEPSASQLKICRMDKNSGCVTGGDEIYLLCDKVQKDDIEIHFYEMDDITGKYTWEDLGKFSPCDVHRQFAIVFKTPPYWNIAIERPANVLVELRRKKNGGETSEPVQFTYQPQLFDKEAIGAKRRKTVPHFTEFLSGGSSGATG
As to the kind of experiment: protein-binding microarray (PBM); PBM: ~300 nM protein, 6 mM HEPES pH 7.8, 80 mM KCl, 0.5 mM EDTA, 0.5 mM EGTA, 6% glycerol, 35 ng/ul poly-dIdC, 1% milk, 1 h, room temperature; Ap Aiptasia and Nv Nematostella (sea anemones) / Co Capsaspora / Aq Amphimedon (sponge) / Dm Drosophila / Hu human; RHD is the Rel homology domain; high values mean tight binding. The note with it: dsDNA, one strand shown.

The target in the next assay is GST-Hu-p50 (Homo sapiens, UniProt P19838 7-356). The assay is described as above. The conditions noted are these: dsDNA, one strand shown.
Chain of GST-Hu-p50 (P19838 7-356): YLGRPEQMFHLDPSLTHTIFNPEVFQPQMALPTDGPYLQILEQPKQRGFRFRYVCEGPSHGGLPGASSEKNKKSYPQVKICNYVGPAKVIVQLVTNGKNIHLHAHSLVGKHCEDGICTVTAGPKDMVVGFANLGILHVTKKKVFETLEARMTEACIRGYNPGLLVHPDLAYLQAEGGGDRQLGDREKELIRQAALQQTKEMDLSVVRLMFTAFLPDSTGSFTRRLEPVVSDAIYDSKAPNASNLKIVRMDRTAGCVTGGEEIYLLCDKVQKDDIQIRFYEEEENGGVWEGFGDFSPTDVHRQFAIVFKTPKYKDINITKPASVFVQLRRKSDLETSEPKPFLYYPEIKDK

Consider “CCGATTAACATCAAACTTTCCCATGATGTTAATCGGGTCTTGATTCGCTTGACGCTGCTG”, for which the values for the binding signal (in assay [1]; with GST-Hu-p50) were 4.64 z-score and 4.07 z-score, respectively.

As for “CCGATTAACATCAGGGATTACCATGATGTTAATCGGGTCTTGATTCGCTTGACGCTGCTG”, the results for the binding signal (in assay [1]; with GST-Hu-p50) were 2.16 z-score and 1.76 z-score, respectively.

In the case of “CCGATTAACATCAGGGATTCCCATGATGTTAATCGGGTCTTGATTCGCTTGACGCTGCTG”, the binding signal in assay [1] came to 3.26 z-score; with GST-Hu-p50, 3.48 z-score.

With “CCGATTAACATCAGATATTTCCCTGATGTTAATCGGGTCTTGATTCGCTTGACGCTGCTG”, the results for the binding signal (in assay [1]; in the assay with GST-Hu-p50) were 5.36 z-score and 3.91 z-score, respectively.

As for “CCGATTAACATCAGAATTACCCATGATGTTAATCGGGTCTTGATTCGCTTGACGCTGCTG”, the binding signal in assay [1] amounted to 3.26 z-score; with GST-Hu-p50, 2.83 z-score.

For the sequence “CCGATTAACATCACATTATCCCCTGATGTTAATCGGGTCTTGATTCGCTTGACGCTGCTG”, the binding signal came to 6.4 z-score in assay [1] and 3.94 z-score in the assay with GST-Hu-p50.

With “CCGATTAACATCAAGGGAATACCTGATGTTAATCGGGTCTTGATTCGCTTGACGCTGCTG”, the values for the binding signal (in assay [1]; with GST-Hu-p50) were 4.14 z-score and 2.34 z-score, respectively.

For the sequence “CCGATTAACATCAAGGGGTCCCCTGATGTTAATCGGGTCTTGATTCGCTTGACGCTGCTG”, the binding signal turned out to be 2.59 z-score in assay [1] and 3.06 z-score with GST-Hu-p50.

Consider “CCGATTAACATCAGGGAATATAATGATGTTAATCGGGTCTTGATTCGCTTGACGCTGCTG”, for which the binding signal stood at 3.88 z-score in assay [1] and 2.29 z-score with GST-Hu-p50.

On to “CCGATTAACATCAGGGGAAGGTATGATGTTAATCGGGTCTTGATTCGCTTGACGCTGCTG”, for which the figures for the binding signal (in assay [1]; with GST-Hu-p50) were 5.76 z-score and 3.52 z-score, respectively.

In the case of “CCGATTAACATCACGGACTCCCCTGATGTTAATCGGGTCTTGATTCGCTTGACGCTGCTG”, the binding signal in assay [1] amounted to 4.46 z-score; with GST-Hu-p50, 3.34 z-score.

As for “CCGATTAACATCAATCTACCCCCTGATGTTAATCGGGTCTTGATTCGCTTGACGCTGCTG”, the results for the binding signal (in assay [1]; with GST-Hu-p50) were 4.13 z-score and 4.39 z-score, respectively.

Take “CCGATTAACATCACCCACTTCCCTGATGTTAATCGGGTCTTGATTCGCTTGACGCTGCTG”: the binding signal was determined as 2.13 z-score in assay [1] and 1.86 z-score in the assay with GST-Hu-p50.

Turning to “CCGATTAACATCACACCCCCCCCTGATGTTAATCGGGTCTTGATTCGCTTGACGCTGCTG”, the binding signal came out at 3.66 z-score in assay [1] and 3.76 z-score in the assay with GST-Hu-p50.

On to “CCGATTAACATCAGGGGAGGAAATGATGTTAATCGGGTCTTGATTCGCTTGACGCTGCTG”, for which the figures for the binding signal (in assay [1]; with GST-Hu-p50) were 4.9 z-score and 3.1 z-score, respectively.

As to “CCGATTAACATCACGTGTTTCCCTGATGTTAATCGGGTCTTGATTCGCTTGACGCTGCTG”, the binding signal in assay [1] came out at 3.33 z-score; with GST-Hu-p50 it was 1.11 z-score.

Consider “CCGATTAACATCACATTCTCCCCTGATGTTAATCGGGTCTTGATTCGCTTGACGCTGCTG”, for which the figures for the binding signal (in assay [1]; in the assay with GST-Hu-p50) were 5.45 z-score and 3.4 z-score, respectively.

On to “CCGATTAACATCAGGGGTAGGTTTGATGTTAATCGGGTCTTGATTCGCTTGACGCTGCTG”, for which the figures for the binding signal (in assay [1]; in the assay with GST-Hu-p50) were 1.33 z-score and 1.07 z-score, respectively.

As to “CCGATTAACATCACGAGATTCCCTGATGTTAATCGGGTCTTGATTCGCTTGACGCTGCTG”, the results for the binding signal (in assay [1]; in the assay with GST-Hu-p50) were 3.97 z-score and 2.64 z-score, respectively.

As to “CCGATTAACATCAATAAATACCCTGATGTTAATCGGGTCTTGATTCGCTTGACGCTGCTG”, the figures for the binding signal (in assay [1]; with GST-Hu-p50) were 6.32 z-score and 5.25 z-score, respectively.

Turning to “CCGATTAACATCAGACAATTCCCTGATGTTAATCGGGTCTTGATTCGCTTGACGCTGCTG”, the figures for the binding signal (in assay [1]; with GST-Hu-p50) were 4.51 z-score and 4.15 z-score, respectively.

In the case of “CCGATTAACATCAAAAATTTACCTGATGTTAATCGGGTCTTGATTCGCTTGACGCTGCTG”, the binding signal in assay [1] came to 6.08 z-score; with GST-Hu-p50, 3.82 z-score.

In the case of “CCGATTAACATCAGGGTATTTACTGATGTTAATCGGGTCTTGATTCGCTTGACGCTGCTG”, the binding signal was determined as 4.72 z-score in assay [1] and 5.1 z-score with GST-Hu-p50.

As to “CCGATTAACATCACAAAATTTCCTGATGTTAATCGGGTCTTGATTCGCTTGACGCTGCTG”, the binding signal in assay [1] is 1.16 z-score; in the assay with GST-Hu-p50, 1.41 z-score.

Turning to “CCGATTAACATCAGGCATTTCCCTGATGTTAATCGGGTCTTGATTCGCTTGACGCTGCTG”, the binding signal in assay [1] stood at 3.99 z-score; with GST-Hu-p50 it was 3.68 z-score.

In the case of “CCGATTAACATCACTGGGAAAACTGATGTTAATCGGGTCTTGATTCGCTTGACGCTGCTG”, the binding signal turned out to be 3.57 z-score in assay [1] and 2.39 z-score with GST-Hu-p50.

“CCGATTAACATCAGGGAAAGTAATGATGTTAATCGGGTCTTGATTCGCTTGACGCTGCTG”: the binding signal in assay [1] is 5.14 z-score; with GST-Hu-p50, 3.58 z-score.

As to “CCGATTAACATCAGGGGGTGTAATGATGTTAATCGGGTCTTGATTCGCTTGACGCTGCTG”, the binding signal in assay [1] came to 4.19 z-score; with GST-Hu-p50 it was 3.98 z-score.

Take “CCGATTAACATCAGGCGAGTCCCTGATGTTAATCGGGTCTTGATTCGCTTGACGCTGCTG”: the binding signal was 2.72 z-score in assay [1] and 2.61 z-score in the assay with GST-Hu-p50.

As to “CCGATTAACATCAGGTTTTTCCATGATGTTAATCGGGTCTTGATTCGCTTGACGCTGCTG”, the binding signal came to 1.02 z-score in assay [1] and 1.41 z-score with GST-Hu-p50.

Regarding “CCGATTAACATCAATTGCCCCCCTGATGTTAATCGGGTCTTGATTCGCTTGACGCTGCTG”, the binding signal in assay [1] was 3.84 z-score; with GST-Hu-p50 it was 2.9 z-score.

On to “CCGATTAACATCAAATTCCCAGATGATGTTAATCGGGTCTTGATTCGCTTGACGCTGCTG”, for which the binding signal in assay [1] was found to be 3.83 z-score; in the assay with GST-Hu-p50, 2.58 z-score.

For “CCGATTAACATCAAGGGATTCCCTGATGTTAATCGGGTCTTGATTCGCTTGACGCTGCTG”, the binding signal in assay [1] was determined as 4.98 z-score; with GST-Hu-p50 it was 3.73 z-score.

In the case of “CCGATTAACATCACGTTATTCCCTGATGTTAATCGGGTCTTGATTCGCTTGACGCTGCTG”, the binding signal in assay [1] amounted to 3.53 z-score; with GST-Hu-p50, 1.05 z-score.

As to “CCGATTAACATCAACATGGGAATTGATGTTAATCGGGTCTTGATTCGCTTGACGCTGCTG”, the binding signal in assay [1] amounted to 1.75 z-score; with GST-Hu-p50, 1.37 z-score.

For “CCGATTAACATCAGGGGGTAAAATGATGTTAATCGGGTCTTGATTCGCTTGACGCTGCTG”, the binding signal worked out at 6.35 z-score in assay [1] and 4.51 z-score with GST-Hu-p50.

Consider “CCGATTAACATCAATCACCCCCATGATGTTAATCGGGTCTTGATTCGCTTGACGCTGCTG”, for which the binding signal in assay [1] stood at 2.78 z-score; with GST-Hu-p50, 3.76 z-score.

For “CCGATTAACATCACTGGGATTTCTGATGTTAATCGGGTCTTGATTCGCTTGACGCTGCTG”, the binding signal in assay [1] was 1.8 z-score; with GST-Hu-p50 it was 2.5 z-score.
